Screens (PubChem BioAssay)
Only some compounds are listed: those with a hit (about 1.8% of all), similar ones and a draw of the others.
VDR inh: Inhibitors of the vitamin D receptor (VDR): qHTS | Vitamin D3 receptor (Homo sapiens), P11473 | VDR-SRC2-3 peptide fluorescence polarization, 2 h | Potency, µM, for inactives: max response, negative = inhibition, hits mostly inhibitors | 0.93% of 400,000 active; note: % is set by controls: 0 for no effect and ±100 for the full control effect
Target sequence (P11473 whole entry, looked up): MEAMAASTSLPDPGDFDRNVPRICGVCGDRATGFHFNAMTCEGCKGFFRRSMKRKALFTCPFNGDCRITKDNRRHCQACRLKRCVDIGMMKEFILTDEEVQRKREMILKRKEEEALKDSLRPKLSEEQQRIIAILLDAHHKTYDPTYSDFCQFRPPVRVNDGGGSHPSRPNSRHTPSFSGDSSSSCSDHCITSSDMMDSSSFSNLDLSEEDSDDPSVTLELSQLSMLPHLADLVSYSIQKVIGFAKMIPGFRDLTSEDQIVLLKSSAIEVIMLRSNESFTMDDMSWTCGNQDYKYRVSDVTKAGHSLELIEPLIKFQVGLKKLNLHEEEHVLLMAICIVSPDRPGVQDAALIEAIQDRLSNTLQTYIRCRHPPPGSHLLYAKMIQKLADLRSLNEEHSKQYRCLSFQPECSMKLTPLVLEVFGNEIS
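Measured by FP: displacement of SRC2-3 coactivator peptide from VDR by library compounds, following a two-hour ambient incubation.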
TrxR1 substrate: qHTS Assay for Substrates of Mammalian Selenoprotein Thioredoxin Reductase 1 (TrxR1): qHTS; 0.01% of 390,000 active; purified TrxR1 substrate turnover, NADPH consumption readout; Potency, µM (top dose mostly 114 µM), inactives show top-dose activity change, negative = substrate turnover; AID 588456, 2011; note: % is set by controls: 0 for no effect and ±100 for the full control effect; nearly all actives have a fitted effect of over 50% in size
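Rat TrxR1, dispensed at 90 nM, was prereduced with 400 uM NADPH (final) for 5 min at ~22 deg C, then incubated with compound 15 min before 400 uM selenite. A first-read NADPH fluorescence drop versus no-compound background flagged substrates.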
Vif-A3G inh: qHTS for Inhibitors of Vif-A3G Interactions: qHTS; DNA dC->dU-editing enzyme APOBEC-3G (Homo sapiens), Q9HC16; HeLa A3G-eYFP + Vif (tagged APOBEC3G with the HIV-1 protein that degrades it), YFP fluorescence, overnight; Potency, µM (highest dose often 46.1 µM), for the others: at the top dose activity, negative = active, usual class: inhibitors; 0.076% of 410,000 active; AID 602310, 2012; note: % is set by controls: 0 for no effect and ±100 for the full control effect; nearly all actives have a fitted effect of over 60% in size
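Read-out is eYFP fluorescence (Ex 488/Em 500-530) from Vif-expressing HeLa A3G-eYFP cells; more signal means A3G escaped Vif-mediated degradation. Cells plated overnight, compound pinned in, incubated overnight at 37 deg C.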
TrxR1 inh: qHTS Assay for Inhibitors of Mammalian Selenoprotein Thioredoxin Reductase 1 (TrxR1): qHTS; Thioredoxin reductase 1, cytoplasmic (Rattus norvegicus), O89049; recombinant rTrxR1, NADPH fluorescence consumption, selenite substrate; Potency, µM (top dose mostly 114 µM), without a hit: top-dose activity change, negative = inhibition, usual class: inhibitors; 1% of 390,000 active; note: % is set by controls: 0 for no effect and ±100 for the full control effect; nearly all actives have a fitted effect of over 65% in size
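Rat TrxR1 (90 nM in the dispensed reagent) was pre-reduced with 400 uM NADPH for 5 min at room temperature, then incubated with compound for 15 min. After 400 uM selenite was added, NADPH fluorescence (Ex 340/Em 450 nm) was followed for 8 min.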
Vif-A3F inh: qHTS for Inhibitors of Vif-A3F Interactions: qHTS; 0.2% of 390,000 active; Potency, µM (top dose mostly 46.1 µM), without a hit: at the top dose activity, negative = active; AID 602313, 2012; HeLa A3F-eYFP + Vif (tagged APOBEC3F with the HIV-1 protein that degrades it), YFP fluorescence increase; note: % of control where 0% means no effect; nearly all actives have a fitted effect of over 65% in size
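HeLa cells stably expressing Vif plus C-terminally eYFP-tagged A3F were seeded, incubated overnight at 37 deg C, dosed with compound, incubated overnight again at 37 deg C. Yellow fluorescence (Ex 488/Em 500-530) reported blocked Vif-mediated A3F-eYFP degradation.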
VDR confirm: qHTS for Inhibitors of the vitamin D receptor (VDR): Hit Validation in Primary Screen; AID 602199, 2012; 89% of 840 active; shares compounds with VDR inh; Potency, µM, most hits filed as inhibitors; VDR-coactivator inhibition assay, qHTS confirmation
VDR FP fluor: qHTS for Inhibitors of the vitamin D receptor (VDR): Hit Validation using a Fluorescein Assay | 48% of 840 active | shares compounds with VDR inh | Potency, µM (top dose mostly 57.1 µM), for inactives: at the highest dose activity change, negative = inhibition, actives largely listed as inhibitors | VDR-coactivator binding, fluorescein fluorescence polarization
VDR bla reporter: qHTS for Inhibitors of the vitamin D receptor (VDR): Hit Validation using a Beta-Lactamase Assay. shares compounds with VDR inh. VDR beta-lactamase reporter cells, FRET ratio; cells co-treated with VDR agonist LG190178. Potency, µM (doses to about 46.1 µM), for inactives: top-dose activity change, negative = inhibition, usual class: inhibitors. 23% of 840 active. AID 602202, 2012; note: % is set by controls: 0 for no effect and ±100 for the full control effect
VDR viability: qHTS for Inhibitors of the vitamin D receptor (VDR): Hit Validation using a Cytotoxicity Assay. shares compounds with VDR inh. cytotoxicity counter-screen, cell viability, qHTS. Potency, µM (series often up to 48.3 µM), for inactives: at the highest dose activity change, negative = cytotoxicity, usual class: cytotoxic. 18% of 840 active. AID 602204, 2012;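 note: plate controls were DMSO for no effect and high-concentration cycloheximide for full effect; nearly all actives have a fitted effect of over 75% in size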
Numbers without * were called inactive; ? = inconclusive; · = not tested or not shown; [ ] = remark or other dose. Calls come from the whole dose curve; as a rule, active = well fitted curve in the direction sought with a large enough effect; inconclusive = small, poorly fitted or top-dose-only effect, or another doubt; inactive = no such curve, though single readings can be large; an effect the other way counts as inactive or inconclusive. Potency is the fitted concentration of half-maximal effect.

SMILES	VDR inh	TrxR1 substrate	Vif-A3G inh	TrxR1 inh	Vif-A3F inh	VDR confirm	VDR FP fluor	VDR bla reporter	VDR viability
O=C1c2c(O)cc(O)cc2O[C@H](c2ccc(O)c(O)c2)[C@H]1O	0.1%	-11.8%	0.9%	-4.7%	3.7%	·	·	·	·
c1cn2c(NC3CCCCC3)c(-c3ccc(SC4CCCCC4)cc3)nc2cn1	49.3%	19.8%[57.1 µM]	-7.7%	-6.2%[57.1 µM]	-6.4%	·	·	·	·
CC(C)CC(=O)/C(=C\c1ccc(Cl)cc1Cl)n1cncn1	3.98µM*	3.2%	?	8.91µM*	-0.9%	3.77*	?	16.4µM*	14.6µM*
Cc1c(C(=O)Nc2nc(-c3ccccn3)cs2)oc2ccccc12	89.1µM*	0.8%	0.1%	-16.1%	?	21.2*	-12.7%	?	?
Cc1ccc(S(=O)(=O)c2ccc(C)cc2)cc1	3.6%	4.3%[57.1 µM]	-4.4%	-3.4%[57.1 µM]	-1.3%	·	·	·	·
CCn1c2ccccc2c2nc3cc(S(=O)(=O)N4CCOCC4)ccc3nc21	28.2µM*	-10.0%	-0.5%	-13.0%[57.1 µM]	-12.3%	5.97*	?	10.0%	?
C=CS(=O)(=O)c1c2cc(OC)ccc2nc2ccc(OC)cc12	50.1µM*	12.8%[57.1 µM]	?	1.26µM*	?	23.8*	14.1µM*	?	?
O=S(=O)(CCOc1ccccc1)c1nc2ccccc2[nH]1	-6.9%	-0.4%	?	44.7µM*	0.4%	·	·	·	·
CC(C)CCC[C@@H](C)[C@@H]1CC[C@H]2C3=CC=C4CC(O)CC[C@]4(C)[C@H]3CC[C@@]21C (some centres undefined)	28.2µM*	·	·	·	·	?	-3.3%	?	?
CCN(CCCN(C)C)c1ccc(/C=C/c2ccnc3ccccc23)cc1	·	-28.2%	?	?	·	·	·	·	·
COc1ccc(C2=CC(=O)N(Nc3ccccc3)C2=O)cc1	?	-4.0%[57.1 µM]	-28.5%	?	?	3.16*	3.55µM*	-6.6%	12.7%
NC(=O)c1ccc2nc(-c3ccc(Oc4ccc(Cl)cc4)cc3)[nH]c2c1	-1.6%	·	·	·	·	·	·	·	·
Cc1ccccc1OCCCN1C(=O)C(=O)c2cccc(C)c21	31.6µM*	-8.0%	-10.3%	4.8%	?	?	11.2µM*	1.6%	19.8%
O=C1ON=C(c2ccccc2)/C1=C/c1ccccc1	44.7µM*	10.8%	7.4%	4.47µM*	?	18.9*	6.31µM*	27.0%	-15.4%
O=c1[nH]c(/C=C\c2cccc(Cl)c2)nc(O)c1[N+](=O)[O-]	28.2µM*	-16.6%	-0.8%	-34.5%	-10.2%	13.4*	?	19.5%	15.6%
Cc1[nH]n(-c2ncc(-c3ccccc3)s2)c(=O)c1C(c1ccc(Cl)cc1)C(C#N)C#N (centres undefined)	35.5µM*	-7.5%	-22.6%	22.4µM*	-4.0%	6.7*	?	19.6%	-5.0%
CCc1ccc(O)c(N=Cc2ccccc2O)c1	4.5%	7.8%[57.1 µM]	-25.4%	-2.1%[57.1 µM]	?	·	·	·	·
CC1(C)CC(=O)C2=C(C1)OC1=C(C(=O)CC(C)(C)C1)C2c1ccc(O)cc1O	8.91µM*	1.4%	-21.3%	3.55µM*	-11.1%	6.7*	?	16.4µM*	?
CN(C)CCC(=O)N1C/C(=C/c2ccccc2)C(=O)/C(=C\c2ccccc2)C1	?	-4.4%[11.4 µM]	?	?	-0.1%	·	·	·	·
COc1cc(OC)c(N(C)C(=O)c2nn(C)c3c2CSc2ccccc2-3)cc1Cl	10.2%	-1.8%	-0.8%	1.5%	-9.9%	·	·	·	·
CN(C)CC1CCC/C(=C\c2ccc(OC(=O)c3ccc(Cl)cc3)cc2)C1=O (centres undefined)	?	9.4%[11.4 µM]	-10.6%	-11.6%[11.4 µM]	-4.7%	·	·	·	·
O=C1C=CC(=O)N1c1ccc(Nc2ccccc2)cc1	?	-1.2%[2.29 µM]	-3.5%	?	-12.4%	·	·	·	·
O=C(NCc1cccnc1)/C(=C\c1ccc(-c2ccc(Br)cc2)o1)S(=O)(=O)c1ccccc1	39.8µM*	3.6%	?	31.6µM*	-6.7%	33.6*	?	5.8µM*	20.6µM*
C=C1CC[C@H](O)C/C1=C/C=C1\CCC[C@]2(C)C([C@H](C)CC[C@@H](O)C(C)(C)O)CC[C@@H]12 (some centres undefined)	-2.1%	·	·	·	·	·	·	·	·
COCc1cc(S(=O)c2ccc(Cl)cc2)nc(C)n1 (centres undefined)	50.1µM*	-0.4%	?	14.1µM*	2.3%	·	·	·	·
COc1cccc(-c2nn(C)c3sc(C(=O)NCc4ccc(OC)cc4OC)cc23)c1	-19.2%	25.2%	-15.7%	45.2%	-6.8%	·	·	·	·
N#CC1=C(S)N(c2ccc(F)cc2)C2(CCCCC2)NC1=O	?	-3.6%	8.7%	-6.1%	11.2µM*	·	·	·	·
Cc1ccc(-c2cc(C3C4C=CCC(C)C4C(=O)N3Cc3ccccc3)ccc2F)cc1 (centres undefined)	-2.4%	-10.8%	-0.8%	2.8%	·	·	·	·	·
Cc1nc(NC(=O)C2CCCC2)sc1Cc1ccc2c(c1)OCO2	15.4%	6.8%	-11.4%	10.9%	2.5%	·	·	·	·
O=C1C(C2=C(O)c3ccccc3C2=O)=Nc2ccccc21	12.6µM*	35.5µM*	?	14.1µM*	?	0.752*	?	-26.4%	?
